Test systems include SK-MEL-2 melanoma; EKVX NSCLC; SN12C renal; UO-31 renal; TK-10 renal; ACHN renal; CAKI-1 renal; A498 renal; CCRF-CEM leukemia; MOLT-4 leukemia; SR leukemia; RPMI-8226 leukemia; OVCAR-8 ovarian; OVCAR-5 ovarian; OVCAR-4 ovarian; SK-OV-3 ovarian; IGROV1 ovarian; OVCAR-3 ovarian; HS 578T breast; NCI/ADR-RES ovarian.
What all share (assay): NCI-60 one-dose screen, 48 h (100 = growth as untreated, 0 = no growth, -100 = all killed)
What all share (conditions): 10 µM unless noted

About 83,000 compounds went through this panel and 20% of them were active in at least one assay; those are over-represented in the sample as a whole.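 Activity criterion: percent growth below 10, measured after cells in 96-well plates were exposed to a single compound concentration for 48 hours.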 Unmarked numbers belong to inactive results. Activity calls are given as the source filed them.

Take `C#CCCCNCCNc1ccnc2cc(Cl)ccc12`: the growth in the assay on SK-MEL-2 melanoma was 98.1%; with EKVX NSCLC it was 70.3%; in the assay on SN12C renal, 74.2%; in the assay on UO-31 renal, 60.8%; with TK-10 renal it was 82.9%; in the assay on ACHN renal, 87.7%. The growth is 44.5% with CAKI-1 renal; 108% in the assay with A498 renal; 77.6% in the assay with CCRF-CEM leukemia; 65.1% with MOLT-4 leukemia; 2.22% (active) in the assay with SR leukemia; 47.9% in the assay on RPMI-8226 leukemia. Besides, the growth was 79.6% in the assay on OVCAR-8 ovarian; 64.3% in the assay with OVCAR-5 ovarian; 89.8% in the assay with OVCAR-4 ovarian; 103% in the assay with SK-OV-3 ovarian; 84.6% with IGROV1 ovarian; 85.8% in the assay with OVCAR-3 ovarian. The results for the growth in the assay with HS 578T breast and with NCI/ADR-RES ovarian were 91.8% and 68.8%, respectively.

`CC[C@]12C=CCN3CC[C@]4(C(=C(C(=O)OC)C1)Nc1cc(OC)c([C@@H]5[C@H]6O[C@H]6[C@@]6(CC)CC(C(=O)OC)=C7Nc8cc(O)ccc8[C@@]78CCN5[C@@H]68)cc14)[C@@H]32`: the growth in the assay on SK-MEL-2 melanoma is -67.3% (active); with EKVX NSCLC, 6.25% (active); in the assay on SN12C renal, -30.1% (active); in the assay on UO-31 renal, -4.18% (active); in the assay on TK-10 renal, 25.6%; with ACHN renal it was 1.9% (active). For the same molecule, the growth in the assay on CAKI-1 renal was 11.7%; in the assay with A498 renal, 59%; in the assay with CCRF-CEM leukemia, -5.67% (active); in the assay with MOLT-4 leukemia it was -11.5% (active); in the assay with SR leukemia, -30.7% (active); with RPMI-8226 leukemia, -5.84% (active). For the same molecule, the growth in the assay on OVCAR-8 ovarian is 27.6%; with OVCAR-5 ovarian, -66.7% (active); with OVCAR-4 ovarian, 14.6%; with SK-OV-3 ovarian it was 40.2%; in the assay on IGROV1 ovarian, 1.62% (active); in the assay with OVCAR-3 ovarian, -9.2% (active). In addition, the figures for the growth in the assay with HS 578T breast and with NCI/ADR-RES ovarian were 23.7% and 6.92% (active), respectively.

As for `CCOc1ccccc1NC(=O)N/C(N)=N/c1nc2ccccc2s1`, the growth was 38.7% in the assay on SK-MEL-2 melanoma; 42.9% in the assay with EKVX NSCLC; 8.49% (active) in the assay with SN12C renal; 44.6% with UO-31 renal; 63% in the assay with TK-10 renal; 18.5% in the assay on ACHN renal. The growth in the assay on CAKI-1 renal was 17.8%; in the assay with A498 renal, 90.9%; in the assay with CCRF-CEM leukemia, 0.25% (active); with MOLT-4 leukemia, 7.53% (active); in the assay with SR leukemia, 5.36% (active); in the assay on RPMI-8226 leukemia it was 0.173% (active). In addition, the growth in the assay on OVCAR-8 ovarian was -15.2% (active); with OVCAR-5 ovarian, 16.9%; in the assay with OVCAR-4 ovarian, 33.9%; in the assay on SK-OV-3 ovarian it was 9.18% (active); in the assay on IGROV1 ovarian it was 22.7%; with OVCAR-3 ovarian, -10.7% (active). The results for the growth in the assay on HS 578T breast and with NCI/ADR-RES ovarian were 60.8% and -14.1% (active), respectively.

Turning to `O=C(c1ccc(Cl)cc1)C1[C@H](c2ccccc2Cl)[C@@H](c2ccccc2)NC12C(=O)Nc1ccc(Cl)cc12` (stereo not given in full), the growth was -87.1% (active) in the assay on SK-MEL-2 melanoma; -23.5% (active) in the assay with EKVX NSCLC; -90.4% (active) in the assay with SN12C renal; -51.2% (active) in the assay with UO-31 renal; -0.422% (active) in the assay with TK-10 renal; -26.1% (active) with ACHN renal. Further, the growth in the assay on CAKI-1 renal was -20.2% (active); in the assay on A498 renal, -40.7% (active); with CCRF-CEM leukemia it was -6.99% (active); in the assay on MOLT-4 leukemia it was -29.4% (active); in the assay with SR leukemia it was -52.8% (active); with RPMI-8226 leukemia, 2.23% (active). Further, the growth with OVCAR-8 ovarian was -76.4% (active); with OVCAR-5 ovarian, -53.8% (active); in the assay on OVCAR-4 ovarian it was -14.4% (active); in the assay on SK-OV-3 ovarian it was 1.4% (active); with IGROV1 ovarian, -42.5% (active); in the assay with OVCAR-3 ovarian, -28.9% (active). Also, the growth with HS 578T breast was -40.4% (active); with NCI/ADR-RES ovarian, -82.7% (active).

Turning to `CCOc1ccc2[nH]c(=O)c(C(c3nnnn3CC3CCCO3)N3CCN(Cc4ccccc4)CC3)cc2c1` (stereo not given), the growth was 102% in the assay on SK-MEL-2 melanoma; 86.9% in the assay with EKVX NSCLC; 88.2% with SN12C renal; 99.9% with UO-31 renal; 114% with TK-10 renal; 61.2% in the assay with ACHN renal. In addition, the growth in the assay with CAKI-1 renal was 76.3%; in the assay with A498 renal it was 76%; with CCRF-CEM leukemia, 93.7%; with MOLT-4 leukemia, 101%; in the assay on SR leukemia, 111%; with RPMI-8226 leukemia it was 99.1%. The growth in the assay with OVCAR-8 ovarian was 84.2%; in the assay on OVCAR-5 ovarian, 97%; in the assay with OVCAR-4 ovarian it was 94.9%; in the assay on SK-OV-3 ovarian, 79.3%; in the assay on IGROV1 ovarian it was 84.6%; in the assay on OVCAR-3 ovarian, 100%. For the same molecule, the growth was 20.1% in the assay on HS 578T breast and 90.1% in the assay on NCI/ADR-RES ovarian.

In the case of `C/C(=N/O)c1ccc(NC(=O)CSc2nnc(-c3ccc(-c4nc5ccc(Cl)cc5[nH]4)cc3)o2)cc1`, the growth in the assay on SK-MEL-2 melanoma was -26% (active); in the assay with EKVX NSCLC it was 13.4%; in the assay with SN12C renal, -33.9% (active); in the assay on UO-31 renal it was 104%; with TK-10 renal, 99.5%; in the assay with ACHN renal, 45.5%. Besides, the growth is 60.2% with CAKI-1 renal; 160% in the assay with A498 renal; 34.5% in the assay with CCRF-CEM leukemia; 2.09% (active) in the assay with MOLT-4 leukemia; 12.3% in the assay with SR leukemia; 18.2% in the assay with RPMI-8226 leukemia. Also, the growth in the assay with OVCAR-8 ovarian was -31.7% (active); in the assay on OVCAR-5 ovarian, 55.3%; in the assay on OVCAR-4 ovarian, 14.5%; with SK-OV-3 ovarian, 39.6%; in the assay on IGROV1 ovarian, 34.5%; with OVCAR-3 ovarian, -5.29% (active). The growth in the assay on HS 578T breast was -13.3% (active); in the assay on NCI/ADR-RES ovarian, 88.9%.

On to `COc1ccc2c(c1)c(-c1cc(N)n3nc(-c4c[nH]c5ccccc45)cc3n1)cn2C`, for which the growth is -65.4% (active) in the assay with SK-MEL-2 melanoma; -79.6% (active) in the assay on EKVX NSCLC; -81% (active) with SN12C renal; -71.1% (active) with UO-31 renal; -92.5% (active) in the assay with TK-10 renal; -79.6% (active) with ACHN renal. In addition, the growth with CAKI-1 renal is -70.2% (active); in the assay on A498 renal, -57.8% (active); with CCRF-CEM leukemia it was -25.1% (active); in the assay with MOLT-4 leukemia, -1.51% (active); in the assay with SR leukemia it was 6.54% (active); in the assay with RPMI-8226 leukemia, -9.07% (active). Moreover, the growth with OVCAR-8 ovarian was -74.7% (active); in the assay on OVCAR-5 ovarian it was -69.7% (active); in the assay on OVCAR-4 ovarian, -29.8% (active); in the assay on SK-OV-3 ovarian, -55.6% (active); in the assay with IGROV1 ovarian, -62.4% (active); in the assay on OVCAR-3 ovarian, -71.1% (active). The growth in the assay with HS 578T breast is -17.9% (active); with NCI/ADR-RES ovarian, -43.3% (active).

For the origin of these results see PubChem BioAssay (NCI).
